Bioassay records deposited in PubChem by National Center for Advancing Translational Sciences (NCATS).
PTHR1 ag = activates the human parathyroid hormone receptor PTHR1; AID 743266; HEK293 GP2 PTHR1 cells, GloSensor cAMP luminescence, 1 h; hit rate 0.075% among 410,000; Q03431; Potency, µM (series often up to 115 µM), for inactives: at the highest dose activation, usual class: activators; also: potency is read from the fitted curve at half-maximal effect; nearly all actives have a fitted effect of over 55% in size
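HEK-293-derived GP2 cells expressing PTHR1 and a GloSensor cAMP reporter, 3,000/well, plated overnight, given luciferin plus IBMX (each 0.5 mM as added) for 1 h at 37 °C, then compound for 1 h at 37 °C. Luminescence was read after 15 min at room temperature.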
GLP1R cytotox = cytotoxicity counter-screen for GLP-1 receptor inverse agonists. HEK293 cAMP-luciferase reporter cells, luminescence, 24 h. Potency, µM (doses to about 38.3 µM), for inactives: top-dose activity change, negative = inhibition, actives largely listed as inhibitors. hit rate 0.13% among 410,000;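 also: loss of luciferase light is scored as toxicity; potency is read from the fitted curve at half-maximal effect; % is scaled to controls: 0 for no effect and ±100 for the full control effect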
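1536-well qHTS counterscreen of the MLSMR; 200 cells/uL, 12 h pre-incubation, 23 nL cpd, 24 h at 37 deg C 5% CO2, luciferase detection reagent, 12 min RT, luminescence. Inhibition = undesired.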
GLP1R ag = activates the human GLP-1 receptor; HEK293 GLP-1R CRE-luciferase, luminescence, 4-6 h; cells express a hypersensitive GLP-1R form; P43220; Potency, µM (titrated, usually from 45.6 µM), inactives show at the highest dose activation, actives largely listed as activators; hit rate 0.007% among 380,000; also: potency is read from the fitted curve at half-maximal effect; % of control where 0% means no effect
GLP1R inv ag = acts as inverse agonist at human GLP-1 receptor; P43220; HEK293 GLP-1R CRE-luciferase, luminescence, 24 h; GLP-1R form is constitutively active; Potency, µM (titrated, usually from 38.3 µM), inactives show top-dose activity change, negative = inhibition, hits mostly inhibitors; hit rate 1.6% among 410,000; also: potency is read from the fitted curve at half-maximal effect; % is scaled to controls: 0 for no effect and ±100 for the full control effect; nearly all actives have a fitted effect of over 55% in size
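HEK293 cells stably co-expressing constitutively active GLP-1R and a cAMP-responsive luciferase reporter were seeded in DMEM with 10% Nu serum, given compounds after 12 h, and incubated 24 h at 37 deg C. Luminescence was then read.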
TSHR antagonist = antagonists of human thyroid stimulating hormone receptor; P16473; TSHR-expressing cells, TSH-stimulated cAMP HTRF, 2 h; stronger effect = lower value; activity change, negative = inhibition, % at 11.5 µM; hit rate 0.2% among 330,000;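 active = activity change below a set negative limit, meaning inhibition stronger than a set level, cut at about -70% in these data; inconclusive = activity change between two set negative limits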; also: % is scaled to controls: 0 for no effect and ±100 for the full control effect
Target sequence (P16473 whole entry, looked up): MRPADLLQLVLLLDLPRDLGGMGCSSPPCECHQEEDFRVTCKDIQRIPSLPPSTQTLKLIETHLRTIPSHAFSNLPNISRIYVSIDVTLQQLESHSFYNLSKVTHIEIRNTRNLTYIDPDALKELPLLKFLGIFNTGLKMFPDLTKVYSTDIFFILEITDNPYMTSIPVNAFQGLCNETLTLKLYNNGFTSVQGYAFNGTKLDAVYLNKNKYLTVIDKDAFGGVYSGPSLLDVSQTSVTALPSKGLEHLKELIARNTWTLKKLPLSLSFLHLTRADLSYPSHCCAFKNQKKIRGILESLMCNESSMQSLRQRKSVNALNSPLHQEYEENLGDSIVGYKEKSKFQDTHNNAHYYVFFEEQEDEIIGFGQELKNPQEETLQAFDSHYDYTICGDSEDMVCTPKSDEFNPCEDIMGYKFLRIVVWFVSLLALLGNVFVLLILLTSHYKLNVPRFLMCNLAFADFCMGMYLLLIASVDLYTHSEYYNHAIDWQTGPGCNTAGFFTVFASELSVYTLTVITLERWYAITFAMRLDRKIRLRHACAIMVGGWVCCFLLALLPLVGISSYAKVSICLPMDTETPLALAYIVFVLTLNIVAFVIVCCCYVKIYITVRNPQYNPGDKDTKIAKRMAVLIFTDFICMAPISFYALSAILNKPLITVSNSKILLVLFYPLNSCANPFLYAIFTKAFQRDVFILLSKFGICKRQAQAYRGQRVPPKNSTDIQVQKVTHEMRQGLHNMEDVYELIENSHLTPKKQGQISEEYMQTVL
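Antagonism was scored as loss of TSH-driven cAMP in TSHR cells, stimulated with 4nM TSH (EC80) for 2 hours at 37 deg C and detected by homogeneous HTRF competition immunoassay.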
Numbers without * were called inactive; i = inactive; u = inconclusive; x = not tested or not shown; [ ] = remark or other dose. Hits are enriched below; roughly 1.8% of the tested compounds scored in any of these assays. Unless noted, calls follow the shape of the dose curve; as a rule, active = well fitted curve in the direction sought with a large enough effect; inconclusive = small, poorly fitted or top-dose-only effect, or another doubt; inactive = no such curve, though single readings can be large; an effect the other way counts as inactive or inconclusive.

SMILES	PTHR1 ag	GLP1R cytotox	GLP1R ag	GLP1R inv ag	TSHR antagonist
Cc1ccc(C(=O)Nc2nc(C(C)(C)C)cs2)s1	-16%[57.5 µM]	16%	3%	u	-34
CCOc1ccc(C(O)(CCC(C)C)C(CN2CCOCC2)c2ccccc2)cc1 (centres undefined)	-21%	u	11%	3.2µM*	-1
COc1cccc(NC(=O)CN(C)C(=O)c2cccc(S(=O)(=O)N3CC4(C)CC3CC(C)(C)C4)c2)c1 (centres undefined)	i	2%	9%	2%	x
CC1CCN(S(=O)(=O)c2ccc(NC(=O)C3CCN(C(=O)c4ccco4)CC3)cc2)CC1	-16%	14%	9%	2.8µM*	-12
CCc1ccc(C2=NN(C(=O)OC)C(O)(C(F)(F)F)C2)cc1 (centres undefined)	-16%[57.5 µM]	0%	-1%	7.9µM*	47
COc1cccc(CNC(=O)C(NS(=O)(=O)c2cccs2)C(C)C)c1 (centres undefined)	-22%	2%	-1%	6%	x
CC(C)(C)OC(=O)CNC(=O)c1[nH]cnc1C(=O)NCC(=O)OCc1ccccc1	-9%	2%	-1%	-28%	-2
Cc1cccc(Cn2c(SCc3ccc(C(=O)NCc4cccs4)cc3)nc3cccnc32)c1	i	-27%	x	u	x
COc1cc(/C=C/c2ccc3c(Br)cc(Br)c(O)c3n2)ccc1O	i	u	-6%	7.9µM*	3
COc1cc(OC)c(NC(=O)COCc2cc(-c3cccs3)on2)cc1Cl	u	6%	x	-1%	x
CC(C)(C)NC(=O)C(c1ccccc1)n1c(=O)c(-c2ccccc2)nc2ccccc21 (centres undefined)	-15%	-2%	x	11µM*	x
CCOc1ccc(OCC(=O)c2c(O)c3ccccc3oc2=O)cc1	i	-2%	-16%	12%	-12
CCC(=O)N1c2ccccc2CC1C(=O)NCc1ccc(OC(C)C)cc1 (centres undefined)	-34%	6%	x	-4%	x
COc1ccccc1NC(=S)NCCc1ccc(Cl)cc1	-9%[57.5 µM]	8%	4%	5µM*	15
O=C(NCCc1ccc(Cl)cc1)C1CCCN(S(=O)(=O)N2CCCCCC2)C1 (centres undefined)	-37%	-3%	10%	5.6µM*	-15
Cc1ccc(-c2cc(=O)c3cc(F)ccc3[nH]2)cc1	-36%	0%	1%	-16%	8
CCCC(=NC(C)CC)C1=C(O)CC(c2ccccc2)CC1=O (centres undefined)	-6%	8%	10%	10µM*	-88*
CC(=O)c1sc2c(c1OC(=O)c1ccc(Cl)cc1)c(=O)n(-c1ccccc1)c(=S)n2-c1ccccc1	i	-18%	0%	-3%	x
O=C(Cc1ccccc1)Nc1ccccc1N1CCCC1	-23%	35%	-2%	u	-3
COc1ccc(C)cc1NC(=O)CN(c1ccccc1F)S(C)(=O)=O	i	9%	1%	2%	1
COCCCNc1ncnc2c1c(-c1ccccc1)cn2-c1ccc(C)c(Cl)c1	i	2%	x	1%	x
CCCCn1nnc(NC(=O)COc2cc(C)ccc2C(C)C)n1	i	-12%	6%	7.9µM*	-11
CCOC(=O)C1=C(CNCc2ccccc2Cl)NC(=O)NC1c1cccc([N+](=O)[O-])c1 (centres undefined)	-41%	-5%	13%	u	3
COc1cc(C(=O)N(Cc2ccccc2)c2cccc(C)c2)ccc1OC(F)F	-50%	9%	8%	11µM*	-9
CCCCc1ccc(-n2nc3cc(C)c(NC(=O)Cc4ccccc4)cc3n2)cc1	18%	1%	x	10%	x
SMILES	PTHR1 ag	GLP1R cytotox	GLP1R ag	GLP1R inv ag	TSHR antagonist
CC(C)Oc1ccc(S(=O)(=O)N2CCCCC2)cc1NC(=O)C1=COCCO1	-55%	-1%	-12%	u	-1
COc1cccc(NC(=O)C(Cc2ccccc2)n2cccc2)c1 (centres undefined)	-6%	-5%	5%	11µM*	-10
Cc1cc(S(=O)(=O)N2CCN(c3ccc(F)cc3)CC2)c(C)s1	-44%	12%	7%	10µM*	-15
C[C@H](O)[C@@H]1CN2CCc3c([nH]c4ccc(-c5ccc6c(c5)OCO6)cc34)[C@@H]2C[C@@H]1N(C)C(=O)Nc1ccc(F)cc1	-7%	u	-8%	4µM*	x
CCOC(=O)c1cnc(-n2nc(C)cc2C)nc1NC(C)c1ccccc1 (centres undefined)	i	u	-3%	2.5µM*	-6
O=C1C=C(c2cc3ccccc3s2)CCC1	-77%	-30%	-8%	2.5µM*	x
CC1CCN(CC(=O)Nc2ccc(S(=O)(=O)N3CCC(C)CC3)cc2)CC1	25%	u	1%	u	4
Cc1ccc(-n2nnnc2SCC(=O)NC2CCCc3ccccc32)c(C)c1 (centres undefined)	-45%	-8%	9%	10µM*	-2
O=C(N=C1SC2CS(=O)(=O)CC2N1c1ccc(F)cc1)C1CC1 (centres undefined)	i	-3%	7%	79%	-109*
CCc1ccc(C(=O)NCc2ccc(Cl)cc2)cc1	i	-14%	0%	-3%	3
COc1cccc(N2CC(NC(=O)c3ccc(S(=O)(=O)N4CCCCC4)cc3)CC2=O)c1 (centres undefined)	-3%	-2%	x	-6%	x
Cc1ccc(CN(C(=O)c2ccccc2F)c2ccccn2)o1	i	1%	x	4%	x
COc1ccc(S(=O)(=O)Nc2cc3c4c(oc3c3ccccc23)CCCC4=O)cc1	0%	u	4%	5µM*	5
CCOC(=O)c1c(C)[nH]c(C)c1S(=O)(=O)N1CCC(C(=O)Nc2ccc(C)c(N(C)C)c2)CC1	i	1%	x	-1%	x
Cc1cc(C)cc(-n2ncc3c2CCCC3NC(=O)c2ccccc2N2CCOCC2)c1 (centres undefined)	-6%	-20%	14%	u	-13
